Assay outcomes (PubChem BioAssay)
In the library only some 1.1% were active in any assay of this set; here they are far more common.
VLA-4 inh = inhibition in human VLA-4 binding assay, primary screen, VLA-4 allosteric modulator project, MLPCN library, flow cytometry, VLA-4 expressing cells | Integrin alpha-4 (Homo sapiens), P13612 | ligand binding flow cytometry | inhibition, % (about 7 µM as worked out from the volumes in the protocol) | hit rate 0.2% among 330,000 | AID 2557, 2010; in the data active = inhibition above about 50%
Target sequence (P13612 whole entry, looked up): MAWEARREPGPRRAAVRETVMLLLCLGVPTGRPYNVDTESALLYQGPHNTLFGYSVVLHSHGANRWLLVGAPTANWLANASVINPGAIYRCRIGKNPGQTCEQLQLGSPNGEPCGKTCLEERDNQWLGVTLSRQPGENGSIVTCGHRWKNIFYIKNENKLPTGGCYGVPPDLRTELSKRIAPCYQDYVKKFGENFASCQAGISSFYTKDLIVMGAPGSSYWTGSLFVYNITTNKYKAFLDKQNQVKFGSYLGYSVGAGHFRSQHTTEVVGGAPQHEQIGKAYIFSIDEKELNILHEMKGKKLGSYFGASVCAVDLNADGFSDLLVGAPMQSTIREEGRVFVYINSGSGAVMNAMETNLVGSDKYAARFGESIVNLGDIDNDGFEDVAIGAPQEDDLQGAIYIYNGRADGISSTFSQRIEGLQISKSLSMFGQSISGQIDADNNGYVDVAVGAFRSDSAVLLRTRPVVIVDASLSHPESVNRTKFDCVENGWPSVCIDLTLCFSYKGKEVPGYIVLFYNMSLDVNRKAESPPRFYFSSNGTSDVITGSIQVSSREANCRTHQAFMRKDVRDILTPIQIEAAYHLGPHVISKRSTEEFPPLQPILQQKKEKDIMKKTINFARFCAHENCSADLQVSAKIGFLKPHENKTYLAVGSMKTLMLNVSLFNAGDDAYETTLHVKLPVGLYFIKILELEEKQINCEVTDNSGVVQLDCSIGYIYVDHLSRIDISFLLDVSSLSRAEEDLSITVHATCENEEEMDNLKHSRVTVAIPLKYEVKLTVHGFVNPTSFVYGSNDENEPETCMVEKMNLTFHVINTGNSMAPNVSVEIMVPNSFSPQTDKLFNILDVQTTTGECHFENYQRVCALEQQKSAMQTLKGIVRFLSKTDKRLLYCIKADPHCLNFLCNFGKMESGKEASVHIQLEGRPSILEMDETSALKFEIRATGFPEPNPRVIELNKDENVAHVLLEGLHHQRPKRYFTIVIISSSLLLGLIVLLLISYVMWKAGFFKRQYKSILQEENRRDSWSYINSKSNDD
RPL19A-GFP yeast = RPL19A-GFP expression modulators in yeast, primary screen, cell-based, S. cerevisiae, multiplex flow cytometry, MLPCN; S. cerevisiae RPL19A-GFP strain, 3 h; hits give low values; percent response vs DMSO, % at 10 µM; hit rate 0.3% among 330,000; AID 2025, 2009;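 active = percent response vs DMSO below 50%; inconclusive = fewer than 70 events counted for the yeast strain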;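 also: median channel GFP fluorescence of the barcoded RPL19A-GFP strain; lower means less RPL19A-GFP as with rapamycin TOR inhibition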
MEP2 TOR yeast = modulators of MEP2-GFP levels in yeast, primary screen, S. cerevisiae, multiplex flow cytometry, MLPCN library. S. cerevisiae MEP2-GFP strain, 3 h; 100% = DMSO control level. GFP response vs DMSO, % at 10 µM. hit rate 0.51% among 330,000;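 active = GFP response versus DMSO above a set limit, roughly screen mean plus 3 SD, cut at about 180% in these data; inconclusive = fewer than 70 cells counted for a yeast strain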;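 also: median GFP fluorescence of the barcode-gated MEP2-GFP cells per well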
CIT2-GFP yeast = modulators of CIT2-GFP expression in yeast, primary screen, S. cerevisiae, GFP fusion, multiplex flow cytometry, MLPCN library; S. cerevisiae CIT2-GFP strain, 3 h; 100 means same as DMSO wells; AID 2029, 2009; GFP response vs DMSO, % at 10 µM; hit rate 0.065% among 320,000;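 active = GFP response relative to DMSO above a set limit, near the screen mean plus 3 SD, cut at about 150% in these data; inconclusive = Fewer than 70 cells measured for a yeast strain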;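 also: ratio of well median GFP fluorescence to mean of DMSO wells on the plate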
LAP4-GFP MLPCN = modulators of LAP4-GFP expression in yeast, primary screen, S. cerevisiae, multiplex flow cytometry, MLPCN library; 3 h; median GFP as percent of DMSO wells; GFP response vs DMSO, % at 10 µM; hit rate 0.34% among 320,000;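 active = GFP response vs DMSO above a set limit, about the screen mean plus 3 SD, cut at about 150% in these data; inconclusive = under 70 cell events counted for the yeast strain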
AGP1 TOR yeast = modulators of AGP1-GFP expression in yeast TOR pathway, primary screen, cell-based, multiplex flow cytometry, S. cerevisiae, MLPCN library; 3 h; GFP as percent of DMSO wells; GFP response vs DMSO, % at 10 µM; hit rate 0.02% among 320,000; AID 2066, 2009;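 active = GFP response relative to DMSO above a set limit, near screen average plus 3 SD, cut at about 150% in these data; inconclusive = fewer than 70 cells counted for the yeast strain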;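 also: median GFP channel fluorescence of the gated AGP1 strain per well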
Each line names hits and unclear results; the compound was inactive in the other large screens; [ ] = remark or other dose.

Cc1c(Br)cc(C(=O)O)c(C)c1C	LAP4-GFP MLPCN 166
Cc1cc(C)c(C#N)c(Nc2cccc(C)c2C)n1	none
CCN1C/C(=C/c2cccs2)c2nc3ccccc3c(C(=O)O)c2C1	none
Cc1c(NS(=O)(=O)CC23CCC(CC2=O)C3(C)C)c(=O)n(-c2ccccc2)n1C (configuration not stated)	MEP2 TOR yeast 205.2[may fluoresce violet], CIT2-GFP yeast inconclusive, AGP1 TOR yeast inconclusive
CC(C)(C)c1ccc(-c2nc3n(c(=O)c2C#N)CCS3)cc1	none
O=C(OCCCOC(=O)c1ccc(O)cc1)c1ccc(O)cc1	none
CCc1nn(CC(=O)NCc2cccnc2)c(=O)c2cc3occc3n12	none
COc1ccc(C2CC(=O)C(C(c3ccc(O)cc3)C3C(=O)CC(c4ccc(OC)cc4)CC3=O)C(=O)C2)cc1 (configuration not stated)	MEP2 TOR yeast 239.3
O=C(NCCN1CCOCC1)c1c(O)nc2ccccn2c1=O	none
O=C(O)c1cccc(S(=O)(=O)Nc2ccccc2Cc2ccccc2)c1	MEP2 TOR yeast 265[may fluoresce violet], CIT2-GFP yeast inconclusive
c1ccc2c(NCCc3c[nH]c4ccccc34)c3ccccc3nc2c1	none
O=c1oc2cc(O)c(Cl)cc2c2ccccc12	none
COC(=O)c1cc(C(=O)Nc2cccc(C)n2)cc([N+](=O)[O-])c1	MEP2 TOR yeast 225[may fluoresce violet], CIT2-GFP yeast inconclusive (no result: AGP1 TOR yeast)
CCCc1ccc(OCCNC(C)=O)cc1	none
COC(=O)c1c(N)n(-c2ccc(NC(C)=O)cc2)c2nc3ccccc3nc12	RPL19A-GFP yeast 42.0[may fluoresce violet], MEP2 TOR yeast 365.1[may fluoresce violet], CIT2-GFP yeast inconclusive, AGP1 TOR yeast inconclusive
Cc1cc([N+](=O)[O-])ccc1NC(=O)c1cccc(NC(=O)C(C)C)c1	MEP2 TOR yeast 191[may fluoresce violet], CIT2-GFP yeast inconclusive, AGP1 TOR yeast inconclusive
COC(=O)C(C(=O)Nc1ncccn1)C1CCCCCC1 (configuration not stated)	RPL19A-GFP yeast inconclusive, MEP2 TOR yeast 316.6[may fluoresce violet], CIT2-GFP yeast inconclusive, AGP1 TOR yeast inconclusive
CCS(=O)(=O)Nc1ccc(C2=NN(C(=O)c3ccccc3)C(c3cccs3)C2)cc1 (configuration not stated)	none
COc1cccc(Oc2ncnc(N)c2[N+](=O)[O-])c1	MEP2 TOR yeast 524.8[may fluoresce violet], CIT2-GFP yeast inconclusive
CCC(C)[C@H](NC(=O)N1CC(=O)Nc2ccccc21)C(=O)NC(C)CCc1ccccc1 (some centres not stated)	none
CC(=O)c1ccc(N2CCN(c3ncccn3)CC2)cc1	none
O=C(O)C1=CC[C@@H](c2ccc(Cl)cc2)N(S(=O)(=O)c2ccc(Cl)cc2)[C@H]1c1ccccc1	none
CCOC(=O)CNC(=O)c1cn(CC(C)C)c(=O)c2cc(OC)c(OC)cc12	RPL19A-GFP yeast 41.2[may fluoresce violet], MEP2 TOR yeast 247.8[may fluoresce violet], CIT2-GFP yeast inconclusive, AGP1 TOR yeast inconclusive
O=C(c1cc2nc(-c3ccc(F)cc3)cc(C(F)(F)F)n2n1)N1CCOCC1	MEP2 TOR yeast 236[may fluoresce violet], CIT2-GFP yeast inconclusive, AGP1 TOR yeast inconclusive
CC12CCC(=O)N1C(C(=O)NCc1ccc(Cl)cc1Cl)CS2 (configuration not stated)	none
N#Cc1cc2c(=O)n3ccccc3nc2n(Cc2cccnc2)c1=O	RPL19A-GFP yeast 40.9[may fluoresce violet], MEP2 TOR yeast 187.6[may fluoresce violet], CIT2-GFP yeast inconclusive
CCCCNC(=O)c1cc2c(=O)n3cccc(C)c3nc2n(Cc2ccccc2)c1=N	none
CN(C)N=C1c2cc(S(=O)(=O)N3CCOCC3)ccc2-c2ccc(S(=O)(=O)N3CCOCC3)cc21	RPL19A-GFP yeast 47[may fluoresce violet], MEP2 TOR yeast 269[may fluoresce violet], CIT2-GFP yeast inconclusive, AGP1 TOR yeast inconclusive
Cc1c(NC(=O)/C=C/c2cn(-c3ccccc3)nc2-c2ccccc2)c(=O)n(-c2ccccc2)n1C	MEP2 TOR yeast 175.1[may fluoresce violet], CIT2-GFP yeast inconclusive (no result: AGP1 TOR yeast)
Cc1ccc(OCCCCn2ccnc2C)c(C)c1	MEP2 TOR yeast 196.1
OCc1ccccc1CNCc1ccccc1	none
O=C(C(=O)N1CCN(Cc2ccc3c(c2)OCO3)CC1)c1c[nH]c2ccccc12	none
NC(=S)NN=C1c2cc(S(=O)(=O)N3CCOCC3)ccc2-c2ccc(S(=O)(=O)N3CCOCC3)cc21	none
COc1cccc(C2N=C(c3ccccc3C)NO2)c1OC (configuration not stated)	none
